# A selection: hits, their analogues and other compounds. The true share with any hit is near 9.4%.
# HTT ATP protect: qHTS Multiplex Assay to Identify Dual Action Probes in a Cell Model of Huntington: Cytoprotection (ATP). PC12 HTT-Q103 induced, cytoprotection, ATP luminescence, 40 h. Potency, µM (series often up to 56.4 µM), inactives show cytoprotection (ATP increase), usual class: activators. 0.14% of 230,000 active; note: potency is the fitted concentration of half-maximal effect; % of control where 0% means no effect; nearly all actives have a fitted effect of over 45% in size
#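 Quantitative HTS on tebufenozide-induced (100 nM) PC12 cells expressing HTTQ103 exon 1–GFP; compounds tested as a concentration series; survival measured via cellular ATP.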
# HttQ103 aggreg: qHTS Multiplex Assay to Identify Dual Action Probes in a Cell Model of Huntington: Aggregate Formation (GFP) | PC12 HttQ103-GFP aggregates, Acumen cytometry, 40 h | AID 1688, 2009 | Potency, µM (doses to about 46.1 µM), without a hit: at the top dose activity change, negative = inhibition, usual class: inhibitors | 1.1% of 220,000 active; note: potency is the fitted concentration of half-maximal effect; % is set by controls: 0 for no effect and ±100 for the full control effect; nearly all actives have a fitted effect of over 60% in size
#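 PC12 cells stably carrying ecdysone-inducible HTT exon 1 Q103–GFP were induced with tebufenozide (100 nM final) and treated with library compounds in titration. GFP aggregates in lysates were counted by laser scanning cytometry.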
# HPGD inh: qHTS Assay for Inhibitors of HPGD (15-Hydroxyprostaglandin Dehydrogenase); purified HPGD, NADH fluorescence kinetic, PGE2 substrate; Potency, µM, without a hit: at the highest dose activity change, negative = inhibition, most hits filed as inhibitors; 4.3% of 150,000 active; active = well fitted inhibition curve with a large enough effect, not every such curve was filed as active; inconclusive = small, poorly fitted or top-dose-only effect, or another doubt; inactive = no such curve, though single readings can be large or run the other way; note: potency is the fitted concentration of half-maximal effect; % is set by controls: 0 for no effect and ±100 for the full control effect
# Target sequence (P15428 whole entry, looked up): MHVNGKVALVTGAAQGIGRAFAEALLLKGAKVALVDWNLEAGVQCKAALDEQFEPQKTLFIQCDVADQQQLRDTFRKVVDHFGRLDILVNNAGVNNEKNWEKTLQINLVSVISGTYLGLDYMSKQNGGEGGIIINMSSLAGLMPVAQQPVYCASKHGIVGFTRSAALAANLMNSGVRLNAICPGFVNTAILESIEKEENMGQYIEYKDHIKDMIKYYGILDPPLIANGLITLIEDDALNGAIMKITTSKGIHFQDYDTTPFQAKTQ
#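 20 nM HPGD preincubated 15 min at room temperature with compound in 50 mM Tris-HCl pH 8, 0.01% Tween 20. Started with 1 mM NAD+ and 30 uM prostaglandin E2; NADH fluorescence (360/450 nm) read 5 times over 30-s intervals, last minus first.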
# IMPase Li inh: qHTS Assay for Identifying the Cell-Membrane Permeable IMPase Inhibitors: Potentiation with Lithium. CHO-M1 cells, IP1 TR-FRET (IP-One), carbachol + lithium. Potency, µM (series often up to 59.4 µM), for inactives: at the highest dose activity, negative = IMPase inhibition, hits mostly inhibitors. 0.35% of 210,000 active. AID 1457, 2008;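 note: IP1 builds up when IMPase is blocked and the TR-FRET signal falls; potency is the fitted concentration of half-maximal effect; plate controls were basal vehicle for no effect and high inhibitor control for full effect; nearly all actives have a fitted effect of over 50% in size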
#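 Test compounds were applied to CHO-M1 cells previously cultured for 16–30 h at 2000 per well. A small lithium amount accompanied them; after 30 min at 37C, IP1 was quantified by TR-FRET.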
# ALDH1A1 inh: qHTS Assay for Inhibitors of Aldehyde Dehydrogenase 1 (ALDH1A1); Aldehyde dehydrogenase 1A1 (Homo sapiens), P00352; Purified ALDH1A1, NADH fluorescence, propionaldehyde substrate; Potency, µM (top dose mostly 75.3 µM), without a hit: at the highest dose activity, negative = inhibition, hits mostly inhibitors; 7.3% of 220,000 active; active = well fitted inhibition curve with a large enough effect, not every such curve was filed as active; inconclusive = small, poorly fitted or top-dose-only effect, or another doubt; inactive = no such curve, though single readings can be large or run the other way;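 note: potency is the fitted concentration of half-maximal effect; plate controls were no enzyme wells and a reference inhibitor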
# Target sequence (P00352 whole entry, looked up): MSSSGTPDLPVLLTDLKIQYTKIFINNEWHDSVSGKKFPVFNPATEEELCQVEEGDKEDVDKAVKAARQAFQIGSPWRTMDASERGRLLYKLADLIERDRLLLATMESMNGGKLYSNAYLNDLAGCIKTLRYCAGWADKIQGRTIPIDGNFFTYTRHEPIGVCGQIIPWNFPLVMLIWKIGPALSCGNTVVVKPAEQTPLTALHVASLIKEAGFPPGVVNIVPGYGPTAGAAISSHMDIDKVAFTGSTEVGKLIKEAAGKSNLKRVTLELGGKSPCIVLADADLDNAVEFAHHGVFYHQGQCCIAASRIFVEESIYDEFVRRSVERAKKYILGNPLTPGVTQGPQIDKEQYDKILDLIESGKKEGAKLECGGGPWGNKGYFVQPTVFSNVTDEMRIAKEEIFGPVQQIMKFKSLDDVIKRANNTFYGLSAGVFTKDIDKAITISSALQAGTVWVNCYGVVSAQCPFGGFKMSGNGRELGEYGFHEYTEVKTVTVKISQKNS
# IMPase inh: qHTS Assay for Identifying the Cell-Membrane Permeable IMPase Inhibitors | Inositol monophosphatase 1 (Rattus norvegicus), P97697 | CHO-M1 cells, IP1 accumulation, HTRF TR-FRET ratio | inhibition (IP1 accumulation), % at 46.1 µM | 120,000 tested, under 10 active; active = well fitted curve in the direction sought with a large enough effect in the signal ratio, not every such curve was filed as active; inconclusive = small, poorly fitted or top-dose-only effect, or a change in a side signal; inactive = no such curve, though single readings can be large or run the other way; the % refers to the signal ratio;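 note: cells stimulated with carbachol in lithium chloride buffer; plate controls were DMSO basal wells for no effect and reference inhibitor wells for full effect; higher means more IMPase inhibition seen as more IP1 and lower FRET ratio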
#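 Elevated IP1 in lysates lowers TR-FRET signal (665/620 ratio and 620 channel reported). Cells were CHO-M1, given carbachol (50 uM as added) plus 50mM LiCl, pH 7.4, 30 min, 37C; compounds titrated up to 46 uM; AC50 by Hill equation.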
# * marks the source's active call; other numbers are inactive results; ? = inconclusive; . = no result given; [ ] = another dose, or the depositor's remark. Unless noted, calls come from the whole dose curve; as a rule, active = well fitted curve in the direction sought with a large enough effect; inconclusive = small, poorly fitted or top-dose-only effect, or another doubt; inactive = no such curve, though single readings can be large; an effect the other way counts as inactive or inconclusive.
SMILES,HTT ATP protect,HttQ103 aggreg,HPGD inh,IMPase Li inh,ALDH1A1 inh,IMPase inh
Cc1c(C(=O)OC(C)C)sc(N)c1C(=O)OC(C)C,-19.7%[10 µM],-6.0%,22.4µM*,14.6%,?,.
N#CC1=C(N)NC(SCC(=O)c2ccc(Br)cc2)=C(C#N)C12CCCCC2,.,?,-16.6%,8.9%,12.6µM*,.
COc1ccc(N2CCCn3c2nc2c3c(=O)n(Cc3ccccc3F)c(=O)n2C)c(OC)c1,-6.6%,-17.0%,?,13.0%[38.3 µM],11.2µM*,3.3
O=C(COC(=O)c1cc(-c2ccccc2)nc2c(Cl)cccc12)c1ccc(F)cc1,.,.,.,.,.,9.8
CCOC(=O)N1CCN(c2cc(NCCC(=O)O)c3c4c(onc24)-c2ccccc2C3=O)CC1,-7.5%[1.9 µM],6.7%,-26.0%,200.6%[38.3 µM],14.1µM*,?
CN(C)c1[nH]c(=O)c(C#N)c2c1CCN2Cc1ccccc1,-1.3%[0.074 µM],1.7%,12.6µM*,12.4%[38.3 µM],?,17.7
CCN1CC2CCCC3(C1)C(=O)NC1(CCCCC1)N=C23 (stereo not drawn),-10.8%,-28.9%,-9.8%,27.9%[38.3 µM],31.6µM*,-3.3
O=C(NCCc1ccccc1)c1oc2ccccc2c1COc1ccccc1,37.1%[10 µM],14.1µM*,-15.3%,11.5%,-2.6%,.
Oc1ccc(C=Nc2cccc3ncccc23)c(O)c1,0.7%[10 µM],-4.6%,-6.7%,21.9%[38.3 µM],-1.8%,-1.7
CCSc1sccc1C1C(C#N)=C(N)N(c2cccnc2)C2=C1C(=O)CC(C)(C)C2 (stereo not drawn),7.3%,-3.3%,-10.0%,0.6%[38.3 µM],-6.0%,-17.0
Cc1nc(SCC(=O)c2ccccc2)c(C#N)c(-c2ccco2)c1C(=O)NCc1ccco1,-29.7%,-13.1%,-21.5%,14.7%[38.3 µM],10µM*,5.3
Cc1ccc(C(=O)NC2CCCCCC2)o1,-0.9%,-9.5%,25.1µM*,16.5%[38.3 µM],-4.0%,-2.0
CC(=O)N1CCC2(CCCN(C(c3ccccc3)c3ccccc3)C2)CC1,-10.4%,.,-10.4%,5.9%,-14.6%,.
CCC1=C/C(=C/N(C)c2ccccc2)C(=O)S1,18.7%,-0.4%,22.4µM*,3.3%[38.3 µM],25.1µM*,3.7
NC(=O)c1c(NC(=O)c2cnccn2)sc2c1CCCC2,21.9%[10 µM],-4.4%,.,5.7%,20µM*,.
CC[C@H](C)[C@H](NC(=O)c1ccc(Cl)cc1)C(=O)OCC(=O)c1ccc2c(c1)NC(=O)CO2,2.0%[10 µM],?,-13.1%,32.1%[38.3 µM],-11.4%,8.3
N#CC(CC(=O)O)=C(c1ccccc1)c1ccccc1,-1.0%[10 µM],.,-25.0%,2.0%,4.0%[13.5 µM],.
CC(=O)OC1CC(C)OC(C)O1 (stereo not drawn),-10.0%,.,1.2%,21.2%,9.2%,.
Cc1cc(C)c(C(N)=O)c(SCC(=O)c2ccc(Cl)cc2)n1,-11.7%,-24.5%,-1.3%,-4.1%[38.3 µM],-4.2%,0.7
O=C(Oc1ccccc1)N1CCC2(CC1)CN(c1ccccc1)C2,-62.9%,.,-2.3%,5.3%,-10.3%,.
O=C(C[n+]1cc(-c2ccccc2)n2c1CCCCC2)c1ccc(Cl)cc1,2.6%[1.9 µM],?,-0.5%,7.6%,13.2%,11.6
N#Cc1c(NC(=O)C2C3C=CC(C3)C2C(=O)O)sc2c1CCCCC2 (stereo not drawn),.,.,.,0.6%,12.6µM*,.
CC(C)CO/N=C1/C[C@@H](O)[C@@H](O)[C@@H]2[C@@H]3C(=O)N(C(C)(C)C)C(=O)[C@H]3CC[C@@H]12,-37.7%[10 µM],.,.,.,-5.9%[13.5 µM],.
COC(=O)c1cccc(C23CC4(C2)[C@H](CN(CC2CCCCC2)[C@@H]4c2ccccc2)C3c2ccc(Cl)nc2)c1 (stereo partly drawn),-29.6%,.,-10.4%,1.2%,-9.0%,.
N#CCN1C(=O)C2CCCN2c2ccc(S(=O)(=O)N3CCOCC3)cc21 (stereo not drawn),7.7%,31.4%,.,-1.9%,10µM*,.
SMILES,HTT ATP protect,HttQ103 aggreg,HPGD inh,IMPase Li inh,ALDH1A1 inh,IMPase inh
Cn1c(=O)c(-c2cccs2)nc2cnc(N3CCOCC3)nc21,-35.9%,.,.,15.2%,2.6%,.
CCOC(=O)CNS(=O)(=O)c1cc(-c2n[nH]c(=O)c3ccccc23)ccc1C,2.2%,-1.1%,3.55µM*,6.3%[38.3 µM],14.1µM*,-3.5
CC(C)C[C@@H](CC(=O)N[C@@H](CCC(=O)O)CC(=O)O)NC(=O)[C@@H]1CCCC[C@H]1NC(=O)C[C@@H](NC(=O)C[C@H](Cc1ccccc1)NC(=O)[C@@H]1CCCC[C@H]1N)C(C)C,2.2%[1.9 µM],.,-5.1%,5.1%,12.9%,.
COCCCNCCCOc1ccc(Cl)cc1C(C)(C)C,.,7.94µM*,-9.8%,-2.2%,-6.5%,.
COc1cc(/C=C2/CCCC(C(=O)C(F)(F)F)=C2O)ccc1O,5.3%[10 µM],-23.5%[9.22 µM],.,.,.,.
COc1ccc(C2C(C(=O)OCC(=O)N3CCCCC3)CCC(=O)N2c2ccc(OC)cc2)cc1 (stereo not drawn),-25.9%[10 µM],5.8%,-4.3%,0.9%[38.3 µM],?,-2.9
CCn1c(C)c(CCC(=O)O)c(=O)n2nc(-c3ccccc3OC)cc12,-13.1%,-11.9%,?,10µM*,?,?
O=C(CSCc1ccccc1)N1CCN(Cc2ccc3c(c2)OCO3)CC1,-14.0%[10 µM],-12.3%,-7.8%,8.4%,-9.6%,2.5
S=c1[nH]c2cc3ccccc3cc2[nH]1,-8.0%[10 µM],-7.3%[9.22 µM],.,.,.,.
Cc1cccc(Nc2ncnc3c2cnn3Cc2ccccc2)c1,-32.0%,29.4%,.,4.1%,22.4µM*,.
S=C1NC2=C(CCCC2=C2SCCS2)C(c2ccccc2)N1 (stereo not drawn),-26.4%,3.2%,.,11.1%,0.355µM*,.
CCC(C(=O)NC1CCCCC1)N(Cc1cccs1)C(=O)c1snc(C(N)=O)c1N (stereo not drawn),-14.0%,5.1%,.,6.5%,?,.
Cc1ccc(S(=O)(=O)N2CCCCC2)cc1NC(=O)c1ccc2c(=O)n3c(nc2c1)CCCCC3,17.7%[10 µM],11.4%,-19.4%,9.2%,14.1µM*,.
O=C(Nc1ccccc1Cl)c1ccc(-n2cccn2)c([N+](=O)[O-])c1,5.0%[10 µM],10.2%,.,4.3%,8.91µM*,.
CCOC(=O)N1CCN(C(=O)CN(c2cccc(C)c2)S(=O)(=O)c2ccc(C)cc2)CC1,3.6%,-4.1%,-3.3%,29.7%[38.3 µM],?,14.0
Cc1ccc(C)c(S(=O)(=O)Nc2ccc(O)cc2)c1,5.5%,0.1%,-9.1%,2.2%[38.3 µM],?,1.2
COc1cc(C2Nc3ccc4ncccc4c3C3=C2C(=O)CC(C)(C)C3)cc(OC)c1O (stereo not drawn),-6.0%,?,-13.1%,2.2%[38.3 µM],12.6µM*,10.9
CCCCC/C=N/NC(=O)c1[nH]c2ccc([N+](=O)[O-])cc2c1C,-1.9%[10 µM],12.2%[9.22 µM],.,.,?,.

# Screening results from PubChem BioAssay.
